Common to all, as to assay: NCI-60 one-dose screen, 48 h (100 = growth as untreated, 0 = no growth, -100 = all killed)
Holding throughout (details): 10 µM

The test system of assay [1] is SK-MEL-2 melanoma.
For assay [2], the system named is EKVX NSCLC.
The subject of assay [3] is SN12C renal.
Assay [4] concerns UO-31 renal.
Assay [5] has as its system TK-10 renal.
Assay [6] relates to ACHN renal.
Assay [7] relates to CAKI-1 renal.
In assay [8] the test system is MOLT-4 leukemia.
Assay [9] deals with SR leukemia.
Assay [10] relates to OVCAR-8 ovarian.
Assay [11] relates to OVCAR-5 ovarian.
Assay [12] deals with OVCAR-4 ovarian.
The test system of assay [13] is SK-OV-3 ovarian.
Assay [14] has as its system IGROV1 ovarian.
Assay [15] concerns OVCAR-3 ovarian.
In assay [16] the test system is HS 578T breast.
The test system of assay [17] is NCI/ADR-RES ovarian.

12 compounds from PubChem BioAssay (NCI) can be followed below.

About 83,000 compounds went through this panel and 20% of them were active in at least one assay; those are over-represented in the sample as a whole.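 Values shown are percent growth following 48 h exposure of cells in 96-well plates to a single concentration of compound; below 10 was considered active.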 Values without a mark were called inactive. Calls of active or inactive are those of the source.

Take `COCCn1cc(-c2nc(-c3cccnc3)cs2)c2cc(F)ccc21`: the growth is 106% in assay [1]; 90.8% in assay [2]; 95.7% in assay [3]; 107% in [4]; 80.4% in [5]; 101% in assay [6]. For the same compound, the growth in assay [7] is 103%; in assay [8], 79.3%; in assay [9] it was 63.5%; in assay [10] it was 102%; in [11], 92.7%; in assay [12], 95.6%. The growth in assay [13] is 7.36% (active); in assay [14], 110%; in [15], 94.1%; in assay [16], 98.6%; in [17] it was 86%.

On to `CCOC(=O)c1sc2ncnc(Nc3ccc(NC(=O)Nc4ccc(Cl)cc4)cc3)c2c1C`, for which the growth is 87.2% in assay [1]; 74.4% in assay [2]; 60.5% in assay [3]; 54.9% in assay [4]; 89.4% in [5]; 64.4% in assay [6]. The growth in [7] was 83.9%; in assay [8], 66.3%; in assay [9], 44.3%; in [10] it was 38.7%; in assay [11] it was 99.2%; in assay [12], 53.4%. Further, the growth in [13] was 74.6%; in assay [14] it was 92.3%; in assay [15], 62.9%; in assay [16] it was 41.4%; in [17] it was 37.2%.

For the compound `Clc1nc2ccccc2cc1Cn1nnc(Cc2ccccc2)n1`, the growth in assay [1] is 58.8%; in [2] it was 36.1%; in assay [3], 70.3%; in assay [4] it was -81% (active); in assay [5], 60.9%; in assay [6], 52.2%. Moreover, the growth in assay [7] was 40.5%; in assay [8], 43.1%; in assay [9], 37%; in [10], 71.6%; in [11], 104%; in assay [12], 29.7%. Besides, the growth in assay [13] was 57.4%; in [15] it was 59.5%; in assay [16], 76.6%; in [17], 52.1%.

Regarding `COc1ccc(C(=O)c2ccccc2CN2C(=O)c3ccccc3C2=O)cc1`, the growth is 103% in [1]; 101% in [2]; 105% in [3]; 75.1% in assay [4]; 104% in assay [5]; 102% in assay [6]. For the same compound, the growth in assay [7] is 102%; in assay [8] it was 87%; in assay [9], 91.8%; in assay [10], 97%; in [11], 109%; in [12], 105%. Moreover, the growth in assay [13] was 109%; in assay [15], 105%; in assay [16] it was 105%; in assay [17], 95.5%.

Consider `COc1ccc(-c2cc(-c3cc(OC)ccc3OC)nc(N)c2C#N)cc1`, for which the growth was 77.1% in [1]; 70.5% in assay [2]; 59% in assay [3]; 69.4% in [4]; 103% in [5]; 66.1% in assay [6]. For the same compound, the growth in assay [7] was 90.3%; in assay [8] it was 85%; in [9], 43.9%; in assay [10], 39.5%; in assay [12], 48.4%; in assay [13] it was 62.9%. Also, the growth is 53.7% in assay [15], 53.7% in [16] and 52.4% in assay [17].

On to `COc1ccc(-c2nn(-c3cccc(Cl)c3)cc2-c2nc(N)[nH]c(=O)c2C#N)cc1`, for which the growth is 70.9% in assay [1]; 31.8% in [2]; 84.9% in assay [3]; 29.7% in assay [4]; 110% in [5]; 87.5% in assay [6]. Moreover, the growth in assay [7] is 30.6%; in assay [8], 53.7%; in [9] it was 19.3%; in [10], 96.4%; in [11] it was 94.3%; in [12], 85.7%. The growth in assay [13] is 90%; in assay [14], 61%; in [15] it was 106%; in assay [16] it was 76.6%; in [17], 66.3%.

For the compound `N#Cc1c(-c2ccc(Cl)cc2)cc(-c2cc(O)ccc2O)nc1N`, the growth was 31.2% in assay [1]; 42.9% in [2]; -2.03% (active) in assay [3]; 59% in assay [4]; 79.6% in assay [5]; 8.35% (active) in assay [6]. The growth was 82.8% in [7]; 11.3% in [8]; 21.7% in [9]; 1.52% (active) in [10]; 86.6% in assay [11]; 22.9% in assay [12]. Besides, the growth in assay [13] was 45.2%; in assay [14], 7.29% (active); in [15], -17.2% (active); in assay [16], 27.6%; in [17], 65.3%.

For the compound `Nc1cc(-c2ccc(Cl)cc2)nn1-c1nc2ccccc2nc1Cc1ccccc1`, the growth in [1] was 100%; in [2] it was 78.6%; in assay [3], 94.1%; in assay [4], 87%; in assay [5], 99.2%; in assay [6] it was 103%. For the same compound, the growth in assay [7] was 80.7%; in [10], 91.2%; in assay [11], 95%; in assay [13], 96.7%; in assay [14], 94.9%; in [17] it was 87.5%.

`Nc1ccc(-c2cccs2)cc1NC(=O)c1ccc(CCCC(=O)Nc2ccc(C3CC3N)cc2)cc1` (centres undefined): the growth was 69.6% in [1]; 73.9% in [2]; 80.3% in assay [3]; 75.8% in assay [4]; 55.6% in assay [5]; 83.5% in [6]. The growth was 88.7% in assay [7]; 47% in [8]; -10.5% (active) in assay [9]; 44.9% in [10]; 86.2% in [11]; 93% in assay [12]. Besides, the growth in [13] is 68%; in assay [14], 80.9%; in [15] it was 63%; in [16], 75.5%; in assay [17], 87.5%.

In the case of `COc1cc2c3c(n(C4CCNCC4)c(=O)c2cc1OC)-c1cc2c(cc1C3=O)OCO2`, the growth was 76.4% in [1]; -68.4% (active) in assay [2]; -69% (active) in [3]; -70.2% (active) in assay [4]; 76% in [5]; -81.7% (active) in assay [6]. Moreover, the growth was 21.4% in [7]; -27.1% (active) in assay [8]; -24.4% (active) in assay [9]; -43.1% (active) in assay [10]; -66.8% (active) in [11]; -23.4% (active) in [12]. Moreover, the growth in assay [13] was -42.2% (active); in assay [14], -57.1% (active); in assay [15], -88.9% (active); in assay [16], -48.5% (active); in assay [17], -39.8% (active).

As for `IC(I)I`, the growth in assay [1] was 108%; in assay [2] it was 102%; in assay [3], 95.1%; in [4], 97.2%; in assay [5], 107%; in [6], 110%. In addition, the growth in assay [7] is 103%; in assay [8], 102%; in [9] it was 122%; in assay [10], 107%; in assay [11], 94.1%; in assay [12], 108%. Moreover, the growth is 103% in [14], 106% in assay [15], -4.06% (active) in [16] and 105% in assay [17].

Take `CCNc1nc(C(F)(F)F)nc2c1sc(=S)n2-c1ccccc1`: the growth in [1] is 88.1%; in assay [2], 86.1%; in [3], 100%; in [4], 104%; in [5] it was 88.8%; in assay [6] it was 93.1%. Also, the growth in [7] was 93.6%; in assay [8], 81.8%; in [9], 83.5%; in assay [10], 96.1%; in assay [11], 112%; in [12], 98.2%. Further, the growth in [13] was 102%; in [14], 102%; in [15], 107%; in [16], 107%; in assay [17] it was 92.9%.
